# According to PubChem BioAssay AID1259313 (Sanford-Burnham Center for Chemical Genomics, 2017):
# Among all 340,000 compounds or so, about 8,500 (2.5%) were called active.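 Rule for the calls: active = melting temperature shift of at least 10% of the positive control shift, at one fixed dose; inactive = the rest.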 This excerpt belongs to a sample that is enriched for actives.
# System: Glutamate receptor ionotropic, NMDA 3A (GRIN3A) ligand-binding domain
# Assay: binders of NR3A ligand-binding domain, primary screen, biophysical, differential scanning fluorimetry, uHTS (AID 1259313)
# Settings: NR3A LBD differential scanning fluorimetry, at 25 µM, stronger effect = higher value, 0% = protein alone, 100% = glycine-bound protein
row,Structure (SMILES),Tm shift relative to glycine control
1,O=C(NC(=S)Nc1cccc(-c2ccc(CO)o2)c1)c1cccs1,-18.4% (inactive)
2,O=C(Nc1ccc2ccccc2c1)Nc1ccc2snnc2c1,157% (active)
3,COc1ccccc1CNC(=O)CNC(=O)c1cn(-c2ccccc2OC)c(=O)c2ccccc12,-0.54% (inactive)
4,Cc1cc(=O)oc2c(C)c(OCC(=O)NCCc3ccc(S(N)(=O)=O)cc3)ccc12,-1.05% (inactive)
5,NC(=O)CC[C@@H]1NC(=O)[C@H](CO)NC(=O)c2cc([N+](=O)[O-])cc(I)c2NCC[C@@H](C(N)=O)NC1=O,-0.81% (inactive)
6,COc1ccc(C(=O)NNS(=O)(=O)c2ccc(C)cc2)cc1,9.89% (inactive)
7,COc1ccc(C2C(C#N)=C(N)Oc3cc(N)ccc32)cc1OC (centres undefined),-4.08% (inactive)
8,CN1CCN(C(=O)c2ccc(-c3ccc(Br)cc3)o2)CC1,1.11% (inactive)
9,CCN1C(=O)[C@H]2[C@@H](c3ccc(-c4ccc(F)cc4)cc3)N[C@@](Cc3ccccc3)(C(=O)OC)[C@H]2C1=O,1.35% (inactive)
10,CC1=NCCN1S(=O)(=O)c1cccc([N+](=O)[O-])c1,0.43% (inactive)
11,O=C(Nc1ccncc1)c1cc2ccccc2o1,-15% (inactive)
12,O=C(N/N=C/c1ccc(OCC2COCCO2)cc1)c1ccc(Br)cc1 (centres undefined),8.82% (inactive)
13,Cc1nn(Cc2ccc(Cl)cc2)c(Cl)c1/C=N/NC(=O)CNc1ccccc1F,16.1% (active)
14,COc1cc(C(=S)NC2CCCCC2)ccc1O,-5.68% (inactive)
15,CSc1ccccc1NC(=O)CN(C)CC(=O)Nc1ccc(Cl)cc1[N+](=O)[O-],2.47% (inactive)
16,CC(=O)c1cccc(NC(=S)N2CCCC2)c1,2.43% (inactive)
17,O=C(O)CC/C(=N\NC(=O)c1ccc(F)cc1)c1ccc(Br)cc1,-1.55% (inactive)
18,O=C(Nc1ccc(NC(=O)c2ccc3c(c2)OCO3)cc1)c1cccc(Cl)c1,4.36% (inactive)
19,Cc1cccn2cc(-c3cccc(S(=O)(=O)N4CCCCC4)c3)nc12,5.23% (inactive)
20,CC(Oc1ccccc1[N+](=O)[O-])C(=O)N/N=C/c1ccoc1 (centres undefined),-0.52% (inactive)
21,CCc1cccc2c3c([nH]c12)C(CC)(CC(=O)O)OCC3 (centres undefined),14.4% (active)
22,O=C(Nn1cc(C(=O)N2CCN(c3ccccc3F)CC2)c2ccccc2c1=O)c1cnccn1,-1.41% (inactive)
23,Cc1ccc(Nc2nnc(SCC(=O)c3cc4ccccc4o3)s2)cc1C,11.5% (active)
24,COc1ccc(Br)cc1C(=O)Nc1cccc(C)c1C,-2.13% (inactive)

row,Structure (SMILES),Tm shift relative to glycine control
1,O=C(Nc1ccccc1)Nc1nc2ccccc2s1,26.3% (active)
2,O=C(Nc1ccc(-c2nnc(-c3ccccc3)o2)cc1)c1ccc(Br)o1,35.9% (active)
3,CC1CCCCN1S(=O)(=O)c1ccc(S(=O)(=O)N(CC(=O)Nc2ccccc2)Cc2cccs2)cc1 (centres undefined),-4.57% (inactive)
4,Cn1c(Cc2cccc3ccccc23)nnc1SCC(=O)N1CCN(c2cccc(Cl)c2)CC1,5.43% (inactive)
5,O=C(CN1CCc2ccccc2C1)Nc1cccc(S(=O)(=O)N2CCOCC2)c1,0.42% (inactive)
6,O=C1CSC(c2ccc(Cl)cc2)N1 (centres undefined),0.65% (inactive)
7,CC1(C)C/C(=C(/C#N)C(N)=O)CCO1,1.51% (inactive)
8,COc1cc(NC(=O)c2ccc3c(c2)OCO3)ccc1NC(=O)c1cccs1,26.8% (active)
9,COc1ccc(CCNC2=C(Cl)C(=O)N(Cc3ccccc3)C2=O)cc1OC,2.81% (inactive)
10,COc1ccc(N2CCN(CCCNC(=O)C3CCN(S(=O)(=O)N4CCOCC4)CC3)CC2)cc1,1.84% (inactive)
11,Cc1cc(C(=O)N/N=C/c2cc([N+](=O)[O-])cc(C)c2O)n[nH]1,-7.09% (inactive)
12,Cc1nn(Cc2ccccc2)c(C)c1CNC(=O)c1ccc(F)c(S(=O)(=O)N2CCOCC2)c1,0.42% (inactive)
13,Cc1ccc(Nc2nc(-c3ccc(O)cc3O)cs2)nc1,27.4% (active)
14,CCn1c(SCc2ccccc2)nc2cc(OC)c(OC)cc2c1=O,-6.11% (inactive)
15,COc1cccc(CC2(CO)CCCN(Cc3ccc(OC(F)F)cc3)C2)c1 (centres undefined),25.6% (active)
16,COc1cc2ccccc2cc1C(=O)Nc1ccncc1,-12.5% (inactive)
17,O=C(O)c1ccccc1-c1ccccc1C(=O)Nc1ccccc1Br,-1.03% (inactive)
18,COC(=O)C1CCN(C(=O)NC2CC(=O)N(c3ccc4c(c3)OCCO4)C2)CC1 (centres undefined),0.42% (inactive)
19,CC(C)Cn1c(N)c(C(=O)NCc2cccs2)c2nc3ccccc3nc21,19.1% (active)
20,CC[C@]12c3[nH]c4ccc(OC)cc4c3CCN1C(=O)C(CC(=O)NCCN1CCOCC1)C[C@@H]2C(=O)N1CCN(C(=O)C2CC2)CC1 (some centres undefined),-2.01% (inactive)
21,O=C(NCCc1ccccc1)C(=O)NCC1OCCN1S(=O)(=O)c1cccs1 (centres undefined),5.49% (inactive)
22,CN1C(=O)C(CC(N)=O)N(NC(=O)c2ccc(Cl)cc2)C1=S (centres undefined),-3.25% (inactive)
23,COc1ccc(OC)c(NC(=O)C2CCCN2S(=O)(=O)c2cccc3nsnc23)c1 (centres undefined),13.4% (active)
24,COc1ccc(C2=NN(c3ccccc3)C(c3cccs3)C2)cc1 (centres undefined),0.58% (inactive)

row,Structure (SMILES),Tm shift relative to glycine control
1,NC(=O)C1CC(=O)N(c2ccc(OCC(=O)NCc3ccccc3)cc2)C1 (centres undefined),-0.09% (inactive)
2,Cc1cc(C)nc(-n2nc(C)cc2NC(=O)c2ccc(F)cc2F)n1,-2.66% (inactive)
3,Cc1cc(Cl)nc(NC(=O)Nc2cccc(Cl)c2)n1,-1.44% (inactive)
4,Cc1ccc(-n2ncc(C(=O)NC3CC3)c2C2CCN(C(=O)OC(C)(C)C)CC2)c(C)c1,13.4% (active)
5,Nc1ccc(S(=O)(=O)Nc2nccc(/C=C/c3ccc(Br)s3)n2)cc1,3.72% (inactive)
6,O=C(NN1CCOCC1)c1cccc(F)c1,-0.08% (inactive)
7,C#CCOCCOCCOCCNc1nc(N2CCN(C(=O)CCCCCCCCCCNC(=O)Cn3cc(CCCCCN)nn3)CC2)nc(N2CCN(C(=O)CCCCCCCCCCNC(=O)[C@H](CO)n3cc(CCCSC)nn3)CC2)n1,14.2% (active)
8,COCC(C)OC(=O)c1c(N)n(CCCN2CCOCC2)c2nc3ccccc3nc12 (centres undefined),-0.69% (inactive)
9,CC1=C(C(=O)Nc2ccccc2)C(c2cccs2)C(C#N)=C(SCC#N)N1 (centres undefined),-11.3% (inactive)
10,CN(C)N=Nc1ccc2nc[nH]c2c1,-1.21% (inactive)
11,COc1ccc(Oc2coc3cc(OC(=O)c4cncc(Br)c4)ccc3c2=O)cc1,-4.3% (inactive)
12,Cc1c(C=O)c2ccccc2n1CCOc1ccccc1,-1.12% (inactive)
13,Cc1ccc(O)c(NC(=S)NC(=O)COc2ccc(Br)cc2)c1,16.9% (active)
14,c1ccc(-c2c[nH]c(-c3ccccc3)c2)cc1,17.4% (active)
15,CN(C)S(=O)(=O)c1ccc(C(=O)NCC2(N3CCOCC3)CCCCC2)cc1,-0.34% (inactive)
16,O=C(CN1C(=O)c2cccnc2Oc2ccc(Cl)cc21)NCCc1ccccc1,0.65% (inactive)
17,CC(C)(CNC(=O)CNC(=O)C1CCCCC1)N1CCOCC1,-1.27% (inactive)
18,O=C(CN1CCN(c2ccc(F)cc2)CC1)Nc1cccc(C(F)(F)F)c1,-4.33% (inactive)
19,CCOC(=O)N1CCN(CC(=O)c2ccc3c(c2)CCN3)CC1,-1.56% (inactive)
20,CCOC(=O)C1=CN(Cc2ccc(Br)cc2)S(=O)(=O)NC1C (centres undefined),-0.08% (inactive)
21,COc1cc(NC(=O)CCNC(=O)Cn2ccc3ccccc3c2=O)cc(OC)c1OC,1.09% (inactive)
22,Cc1ccc(N2C(=O)S/C(=C/c3cn(C)c4ccccc34)C2=O)cc1,1.52% (inactive)
23,CC(C(=O)Nc1ccccc1-c1ccccc1)N1CCOCC1 (centres undefined),-18.3% (inactive)
24,CCOc1cc(C=NNC(=O)CCCC(=O)NN=Cc2ccc(O)c(OCC)c2)ccc1O,1.26% (inactive)

row,Structure (SMILES),Tm shift relative to glycine control
1,COC(=O)c1ccc(NCc2cc(O)ccc2O)cc1,5.08% (inactive)
2,O=[N+]([O-])c1ccccc1S(=O)(=O)Nc1cccc2cccnc12,-0.26% (inactive)
3,O=C(Nc1ccc2oc(-c3ccccc3F)nc2c1)c1ccco1,-4.92% (inactive)
4,COc1cc(-c2c(-c3ccc4c(c3)OCO4)noc2C)ccc1F,-2.27% (inactive)
5,O=C(CCl)Nc1ccc(Sc2ccc(NC(=O)CCl)cc2)cc1,-12.3% (inactive)
6,CCCCCCCCCCOC(=O)Cn1c(COc2cccc(OC)c2)[n+](C)c2ccccc21,17.8% (active)
7,C=CCc1cccc2cc(C(=O)NC3CCCC3)c(=O)oc12,-0.75% (inactive)
8,COCCn1c(C)cc(C(=O)CSc2nnc(C3CC3)n2C2CC2)c1C,-0.08% (inactive)
9,O=C1CC(c2cccc(Cl)c2)CC(O)=C1C=Nc1ccccc1 (centres undefined),-0.75% (inactive)
10,FC(F)(F)Oc1ccc(NC(=S)NCc2ccccc2)cc1,0.09% (inactive)
11,O=C(COC(=O)c1ccc(O)cc1O)NC(=O)c1ccccc1,-11.9% (inactive)
12,CCn1nc(C)c(/C=N/NC(=O)Cc2ccc(Cl)cc2)c1C,1.94% (inactive)
13,CCOc1ccc(/C(O)=C2\C(=O)C(=O)N(c3ccc(OC)cc3)C2c2ccccc2[N+](=O)[O-])cc1 (centres undefined),-0.41% (inactive)
14,Cc1ccc2c(c1)C(O)(CC(=O)c1cccnc1)C(=O)N2 (centres undefined),-0.39% (inactive)
15,Cc1ccc(C2=NN(C)c3nc4ccccc4n3C2)cc1,-0.88% (inactive)
16,COc1ccc(CNC(=O)c2nnn(CC(=O)Nc3cc(C)cc(C)c3)c2N)cc1,29.7% (active)
17,CCCC1(C(=O)OCC)NC(c2ccc(N(C)C)cc2)C2C(=O)N(c3ccc4c(c3)OCCO4)C(=O)C21 (centres undefined),17% (active)
18,C=C(C)CNC(=S)/N=c1\scc(C)n1CC,0.78% (inactive)
19,Cc1cnc(CN(C)C(=O)C2CCC(=O)N(CCc3cccc(F)c3)C2)[nH]1 (centres undefined),-3.25% (inactive)
20,CCc1ccccc1NC(=O)CN(c1ccc(OC)cc1OC)S(=O)(=O)c1ccccc1[N+](=O)[O-],-2.68% (inactive)
21,Cc1ccc(SCc2c(C(=O)N/N=C/c3cccnc3)nnn2-c2nonc2N)cc1,30.3% (active)
22,Cc1ccc(N2CCN(S(=O)(=O)N(C)C)CC2)cc1Cl,1.66% (inactive)
